Some test systems named below: NCI-H23 lung; NCI-H226 lung; NCI-H322M lung; HOP-62 NSCLC; NCI-H460 lung; HOP-92 NSCLC; NCI-H522 lung; A549/ATCC NSCLC; 786-0 renal; COLO 205 colon; DU-145 prostate; K-562 leukemia; MALME-3M melanoma; MDA-MB-231 breast; RXF 393 renal; SF-268 CNS; SF-295 CNS; SF-539 CNS; UACC-257 melanoma; M14 melanoma.
Common to all, as to assay: NCI-60 one-dose screen, 48 h (100 = growth as untreated, 0 = no growth, -100 = all killed)
Common to all, as to details: 10 µM unless noted

These results are taken from PubChem BioAssay (NCI).

Compounds without any hit were thinned out: in the full panel of roughly 83,000, 20% have a hit.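 Plates (96-well) were seeded with cells, treated with compound at one concentration, and incubated for 48 hours before percent growth was determined.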 Unmarked numbers belong to inactive results. The source made the active and inactive calls. How the source made its calls: active means growth percent below 10; inactive means the rest.

Regarding `C[C@H]1[C@H](C)CC[C@]2(COC(=O)CCC(=O)O)CC[C@]3(C)C(=CC[C@@H]4[C@@]5(C)CCCNC(C)(C)[C@@H]5CC[C@]43C)[C@H]12`, the growth was 62.8% [100 µM] in the assay on NCI-H23 lung; 76.3% [100 µM] in the assay with NCI-H226 lung; 86.8% [100 µM] with NCI-H322M lung; 49.1% [100 µM] with HOP-62 NSCLC; 66.8% [100 µM] in the assay on NCI-H460 lung; -7.31% [100 µM] (active) in the assay with HOP-92 NSCLC. The growth was 53.5% [100 µM] in the assay on NCI-H522 lung; 70.9% [100 µM] in the assay on A549/ATCC NSCLC; 55.6% [100 µM] with 786-0 renal; 69.1% [100 µM] with COLO 205 colon; 79.8% [100 µM] in the assay on DU-145 prostate; 48.9% [100 µM] with K-562 leukemia. The growth in the assay with MALME-3M melanoma was 77.1% [100 µM]; in the assay with MDA-MB-231 breast, 45.1% [100 µM]; in the assay on RXF 393 renal it was 53% [100 µM]; in the assay on SF-268 CNS, 62.5% [100 µM]; in the assay on SF-295 CNS, 59.1% [100 µM]; in the assay with SF-539 CNS, 50.9% [100 µM]. For the same molecule, the growth in the assay on UACC-257 melanoma is 78.5% [100 µM]; in the assay with M14 melanoma it was 92% [100 µM].
In the case of `COc1cc(OC)c(/C=C/C(=O)c2c(N)cc(OC)cc2OC)c(OC)c1`, the growth in the assay with NCI-H23 lung was 8.81% (active); with NCI-H226 lung, 75%; in the assay with NCI-H322M lung, 54.4%; in the assay on HOP-62 NSCLC, 43.6%; in the assay on NCI-H460 lung it was 2.53% (active); with HOP-92 NSCLC, 26.6%. For the same molecule, the growth was -11.8% (active) with NCI-H522 lung; 27.4% in the assay with A549/ATCC NSCLC; 35.2% with 786-0 renal; -24.4% (active) in the assay with COLO 205 colon; 12.6% in the assay on DU-145 prostate; 13.9% in the assay on K-562 leukemia. The growth in the assay on MALME-3M melanoma was 63.6%; with MDA-MB-231 breast, 41.2%; with RXF 393 renal it was -46.1% (active); in the assay with SF-268 CNS, 42.6%; in the assay with SF-295 CNS it was 4.26% (active); in the assay on SF-539 CNS it was -6.02% (active). In addition, the growth in the assay with UACC-257 melanoma is 49.4%; in the assay with M14 melanoma it was 18.2%.
Take `CCOC(=O)c1nn(C2CCCCO2)c2ccc(NC(=O)CSc3nc4ccccc4c(=O)[nH]3)cc12` (stereo not given): the growth in the assay with NCI-H23 lung is 102%; with NCI-H226 lung it was 97.6%; in the assay with NCI-H322M lung, 92.5%; with HOP-62 NSCLC it was 88.2%; in the assay on NCI-H460 lung it was 98.9%; in the assay with HOP-92 NSCLC, 92.5%. Besides, the growth was 100% in the assay with NCI-H522 lung; 99.4% in the assay with A549/ATCC NSCLC; 91% in the assay with 786-0 renal; 126% in the assay with COLO 205 colon; 102% with DU-145 prostate; 99.4% with K-562 leukemia. For the same molecule, the growth with MALME-3M melanoma is 103%; in the assay with MDA-MB-231 breast, 79.9%; in the assay on RXF 393 renal it was 71.8%; in the assay with SF-268 CNS, 90.1%; with SF-295 CNS it was 97.6%; with SF-539 CNS it was 82.4%. Besides, the growth was 102% in the assay with UACC-257 melanoma and 100% in the assay with M14 melanoma.
Take `CC(C)=CC/C=C(/C)[C@H]1CC[C@]2(C)[C@@H]1CC[C@@H]1[C@@]3(C)CCCNC(C)(C)[C@@H]3CC[C@]12C`: the growth with NCI-H23 lung was -61.7% [100 µM] (active); with NCI-H226 lung it was -49.5% [100 µM] (active); in the assay with NCI-H322M lung it was -99.4% [100 µM] (active); in the assay on HOP-62 NSCLC, -48.3% [100 µM] (active); in the assay with NCI-H460 lung, -74.2% [100 µM] (active); with HOP-92 NSCLC, -56.6% [100 µM] (active). Also, the growth in the assay with NCI-H522 lung is -59.3% [100 µM] (active); in the assay with A549/ATCC NSCLC, -51.8% [100 µM] (active); in the assay on 786-0 renal, -56.2% [100 µM] (active); in the assay on COLO 205 colon, -62.4% [100 µM] (active); in the assay with DU-145 prostate it was -78.7% [100 µM] (active); with K-562 leukemia, -19.2% [100 µM] (active). Moreover, the growth is -78.9% [100 µM] (active) in the assay with MALME-3M melanoma; -74.7% [100 µM] (active) with MDA-MB-231 breast; -70.1% [100 µM] (active) in the assay on RXF 393 renal; -48% [100 µM] (active) with SF-268 CNS; -77.8% [100 µM] (active) in the assay with SF-295 CNS; -86% [100 µM] (active) in the assay with SF-539 CNS. In addition, the figures for the growth in the assay on UACC-257 melanoma and in the assay with M14 melanoma were -72.3% [100 µM] (active) and -58.6% [100 µM] (active), respectively.
`Cc1ccc(-c2cc(-c3ccc(C)cc3)nc(N3CCN(CCNc4ccnc5cc(Cl)ccc45)CC3)n2)cc1`: the growth is 41.7% in the assay on NCI-H23 lung; 18% with NCI-H226 lung; 55.7% in the assay on NCI-H322M lung; 41.6% in the assay on HOP-62 NSCLC; 6.78% (active) with NCI-H460 lung; -12.7% (active) in the assay on HOP-92 NSCLC. The growth with NCI-H522 lung was 59.6%; in the assay on A549/ATCC NSCLC, 59.1%; in the assay with 786-0 renal, -38.8% (active); in the assay with COLO 205 colon, 10.9%; with DU-145 prostate it was 21.5%; with K-562 leukemia it was 27.7%. Moreover, the growth is -45.9% (active) in the assay on MALME-3M melanoma; 18.6% in the assay on MDA-MB-231 breast; -14.5% (active) in the assay with RXF 393 renal; 28.2% in the assay on SF-268 CNS; 94.9% in the assay with SF-295 CNS; 7.85% (active) in the assay on SF-539 CNS. In addition, the growth with UACC-257 melanoma was 40.8%; with M14 melanoma, -2.46% (active).
Regarding `Cc1cc(C)c(O)c(CNCCCCCCNCc2cc(C)cc(C)c2O)c1`, the growth was 56% in the assay on NCI-H23 lung; 81.6% in the assay with NCI-H226 lung; -12.6% (active) with NCI-H322M lung; 17.6% with HOP-62 NSCLC; -62.6% (active) in the assay with NCI-H460 lung; 12.1% in the assay with HOP-92 NSCLC. The growth in the assay on NCI-H522 lung is -13% (active); with A549/ATCC NSCLC it was 32%; with 786-0 renal, 54.5%; with COLO 205 colon, -72.8% (active); with DU-145 prostate, 7.45% (active); in the assay on K-562 leukemia it was -63% (active). For the same molecule, the growth in the assay with MALME-3M melanoma was -81.9% (active); with MDA-MB-231 breast, -44% (active); with RXF 393 renal, -2.77% (active); in the assay on SF-268 CNS it was 23.9%; in the assay on SF-295 CNS, -83.6% (active); with SF-539 CNS it was -85.3% (active). Moreover, the growth in the assay with UACC-257 melanoma is -80.6% (active); with M14 melanoma, -79.9% (active).
Turning to `Cn1ncc2c(Nc3ccc(O)cc3)nc(Cl)nc21`, the growth in the assay on NCI-H23 lung is 107%; with NCI-H226 lung, 91.2%; with NCI-H322M lung, 96.6%; with HOP-62 NSCLC, 95.8%; with NCI-H460 lung, 108%; with HOP-92 NSCLC, 104%. For the same molecule, the growth is 88% in the assay on NCI-H522 lung; 96% in the assay with A549/ATCC NSCLC; 111% in the assay on 786-0 renal; 108% in the assay with COLO 205 colon; 113% in the assay with DU-145 prostate; 90.5% in the assay on K-562 leukemia. For the same molecule, the growth in the assay with MALME-3M melanoma is 128%; in the assay on MDA-MB-231 breast, 93.7%; with RXF 393 renal, 96%; in the assay on SF-268 CNS, 97.7%; with SF-295 CNS it was 109%; in the assay with SF-539 CNS, 96.6%. Besides, the results for the growth with UACC-257 melanoma and in the assay with M14 melanoma were 105% and 111%, respectively.
